# Data as given in PubChem BioAssay AID1347131 (National Center for Advancing Translational Sciences (NCATS), 2019).
# Screen size: about 410,000 compounds; about 2,000 (0.49%) were called active. Entries that show only a call come without a potency. Inconclusive results (about 8%) are left out. This is one part of a sample in which actives are shown more often than they occur. Calls follow the shape of the full dose curve; tested in HEK293 reporter line.
# Assay: qHTS Assay for Foot and Mouth Disease Virus Antivirals: Primary Screen against the MLPCN compound library; also: nearly all actives have a fitted effect of over 55% in size
# Settings: FMDV antiviral cell-based qHTS; series mostly up to 57.9 µM
# Potency is read from the fitted curve at half-maximal effect.
row,SMILES,Potency
1,CCCCC(CC)CNC(=O)c1ccc2c(=O)n(CCOC)c(=O)[nH]c2c1 (stereo not given),inactive
2,CCOC(=O)c1sc(=S)n(C)c1NC(=O)c1ccccc1,inactive
3,CNc1nc(-c2ccc3c(c2)CCN3S(=O)(=O)c2ccccc2)c(C)s1,inactive
4,O=C(COC(=O)c1ccco1)Nc1ccc2[nH]c(=O)[nH]c2c1,inactive
5,COc1ccc(C(=O)Nc2onc3c2CCCC3)cc1,12.6 µM (active)
6,COc1cc(OC)cc(C(=O)Nc2ccc3c(c2)CCCN3C(=O)c2cccs2)c1,inactive
7,CC(C)(C)NC(=O)NC(=O)CN1CCN(C(c2ccccc2)c2ccccc2)CC1,inactive
8,Cc1nn2c3c(cnc2c1-c1ccc(F)cc1)C(=O)CC(c1ccccc1)C3 (stereo not given),inactive
9,COC(OC)c1ccnc(-c2ccc(OC(=O)c3ccc(F)cc3)cc2)n1,inactive
10,O=C(NCc1ccccn1)c1ccccc1OCc1ccc(Cl)cc1Cl,inactive
11,Cc1noc(C)c1CSc1nnc(-c2cc(Cl)ccc2Cl)n1N,inactive
12,Cc1cc2nc(N3C(=O)CNC3=S)sc2cc1C,20 µM (active)
13,COc1ccccc1CNC(=O)c1ccc(CS(=O)(=O)c2ccccc2C)o1,inactive
14,CCOC(=O)Cn1nc(C)c(NC(=O)COc2ccc(OC)cc2)c1C,inactive
15,O=C(O)c1ccc(N/N=C/c2cc(Br)cs2)cc1,11.2 µM (active)
16,Cc1oc(-c2ccccc2F)nc1CS(=O)(=O)CC(=O)NC1CCCC(C)C1C (stereo not given),inactive
17,COc1cccc(-c2cc(C(=O)NC3CC3)c3ccccc3n2)c1,inactive
18,CCOc1ccc(Nc2c3c(nc4nncn24)CCC3)cc1,inactive
19,COC(=O)c1[nH]c2ccccc2c1NC(=O)CN1CCN(c2cccc(OC)c2)C(C)C1 (stereo not given),28.2 µM (active)
20,Cc1ccc(OC(=O)Cn2c(C(F)(F)F)nc3ccccc32)cc1,inactive
21,CC(=O)Nc1ccc(S(=O)(=O)Nc2nc3ccccc3s2)cc1,inactive
22,COc1cc(/C=C2\SC(=S)N(CC(=O)NC(C)(C)C)C2=O)cc(OC)c1OC,inactive
23,Cc1cccc(C(=O)n2c(=S)nc3cc(C)ccn32)c1,11.2 µM (active)
24,Cc1occc1C(=O)NNC(=S)Nc1ccccc1,inactive
25,CCc1ccc(NC(=O)c2sc3nc(C)nc(N4CCN(c5ccccn5)CC4)c3c2C)cc1,inactive

row,SMILES,Potency
1,COc1cccc(-c2nc(CS(=O)(=O)CC(=O)NCCCc3ccccc3)c(C)o2)c1,inactive
2,COc1ccc(CCNC(=S)N2CCC(C(=O)c3ccc(F)cc3)CC2)cc1OC,inactive
3,CN(C)c1ccc(C(=O)N2CCCC(CCC(=O)N3CCN(c4ccccn4)CC3)C2)cc1 (stereo not given),inactive
4,NC(=O)c1ccc(N2CCN(c3ccc(O)cc3)CC2)c([N+](=O)[O-])c1,inactive
5,CC(=O)Nc1scc(C)c1-c1nc2ccccc2s1,inactive
6,O=C(O)c1ccccc1-c1nc2ccccc2n1-c1ccccc1,inactive
7,O=S(=O)(Nc1ccccc1Cl)c1ccc2[nH]c(=S)oc2c1,inactive
8,Cc1ccc(S(=O)(=O)N(C)CC(=O)Nc2ccncc2)cc1,inactive
9,CC(C)Oc1ccc(CNC(=O)c2cccc(NC(=O)N3CCSc4ncccc43)c2)cc1,20 µM (active)
10,CCc1c(C)c2ccc(O)c(CN3CCN(c4ccccc4)CC3)c2oc1=O,inactive
11,CCCCn1c(=O)c(CCC(=O)OC(C)C(=O)Nc2cccc(Cl)c2Cl)nc2ccccc21 (stereo not given),inactive
12,CCc1nnc(NC(=O)c2cccc(C(=O)Nc3nnc(CC)s3)n2)s1,inactive
13,CN1CCN(S(=O)(=O)c2cccc(C(=O)Nc3ccc(Br)cc3Br)c2)CC1,inactive
14,Cc1ccccc1C(=O)N1CCC(C(=O)Nc2cc(C(F)(F)F)ccc2N2CCCC2)CC1,inactive
15,Cc1ccc(F)c([C@H]2C3C=CCC(c4ccccc4)C3C(=O)N2Cc2ccccc2)c1 (stereo not given in full),inactive
16,Cc1ccc(Nc2sc(C(=O)c3ccccc3)c(N)c2C(=O)Nc2ccc(Cl)cc2)cc1,15.8 µM (active)
17,FC(F)(F)c1nnc(-c2ccccc2)nc1Oc1ccc(Cl)cc1Cl,inactive
18,O=C(COc1ccc2c3c(c(=O)oc2c1)CCC3)N1CCN(c2ccc(F)cc2)CC1,inactive
19,CC(=O)N1CCc2c(sc3c2c(=O)n(CCc2ccccc2)c(=O)n3Cc2cccc(C)c2)C1,inactive
20,CC1(C(=O)Nc2cccc(Oc3ccccc3)c2)CCN1Cc1cccc2c1OCO2 (stereo not given),inactive
21,CN1/C(=C\C(=O)CSc2nnc(N)s2)C(C)(C)c2ccccc21,inactive
22,CCn1c(SCC(=O)Nc2cccc(NC(C)=O)c2)nc2c([nH]c3ccccc32)c1=O,inactive
23,c1ccc(C(=NNc2nc3ccccc3s2)c2ccccn2)cc1,inactive
24,CS(=O)(=O)c1ccc(C(=O)Nc2cccc(-c3nc4ccccc4[nH]3)c2)cc1,inactive
25,Cc1ccc(N(Cc2cc(=O)[nH]c3ccccc23)C(=O)CCl)cc1,20 µM (active)

row,SMILES,Potency
1,Cc1cccc(NC(=O)/C(C#N)=C\c2ccc(C(=O)O)cc2)c1,inactive
2,Cn1c(=O)c2c(nc(N3CCCCC3)n2CC(O)COc2ccccc2)n(C)c1=O (stereo not given),inactive
3,COc1ccc(N2CCOCC2)c(NC(=O)c2cc3ccccc3o2)c1,inactive
4,COc1cc(/C=C(/C#N)c2nc3ccccc3[nH]2)ccc1OCC(=O)Nc1ccccc1C,inactive
5,COc1ccc(NC(=O)NC23CC4(C)CC(C)(CC(C)(C4)C2)C3)cc1OC,inactive
6,COc1cccc(C(=O)Nc2cccc(-c3nnc(-c4ccccc4)o3)c2)c1,inactive
7,Fc1cccc(/C=N/Nc2ccc3ccccc3n2)c1,12.6 µM (active)
8,Cc1ccc(-c2cc(-c3ccccc3)no2)c(O)c1,5.01 µM (active)
9,COc1cccc(-n2cnc3scc(-c4cccs4)c3c2=O)c1,inactive
10,COc1ccccc1N=C1SCC(=O)N1c1ccccc1OC,inactive
11,Cc1cccc(OCCCCn2nnc3sc4c(c3c2=O)CCC(C)C4)c1 (stereo not given),inactive
12,COc1ccc(-c2cc(C(=O)N3CCCCC3)no2)cc1OC,inactive
13,O=C(CSCc1ccc(F)cc1)N1CCN(c2ccc(F)cc2)CC1,inactive
14,O=C(COc1ccc(Br)cc1)N1CCN(c2ccccc2)CC1,inactive
15,C=CCn1c(SCc2nc3c(c(=O)[nH]c(=O)n3CCCC)n2CCC)nnc1-c1ccccc1,inactive
16,C=CCc1ccccc1OCC(O)CN1CCN(c2ccccc2OC)CC1 (stereo not given),inactive
17,COc1cc(SC)ccc1C(=O)Nc1ccccn1,17.8 µM (active)
18,Fc1ccc(CN2CCN3CCCC3C2C2CCCCC2)cc1F (stereo not given),inactive
19,COc1ccc(CC(=O)Nc2cccc(-c3csc(C)n3)c2)cc1,20 µM (active)
20,O=S(=O)(c1cccs1)N1CCN(CCc2ccccc2)CC1,inactive
21,COc1ccc(CCCc2nnc(SCC(=O)Nc3cccc(C)c3)o2)cc1,inactive
22,COc1ccc(-c2cc(-c3ccccc3O)[nH]n2)cc1,inactive
23,O=C(c1cc2ccc3cccnc3c2[nH]1)N1CCCCC1,14.1 µM (active)
24,O=C(Cc1ccccc1)NCC(=O)OCc1ccccc1F,inactive
25,c1ccc(Sc2cccc3ccccc23)c(CNC2=NCCN2)c1,inactive

row,SMILES,Potency
1,O=C(O)c1ccnc(Cl)c1,inactive
2,Brc1ccc(C2C3=C(Nc4ncnn42)c2ccccc2OC3c2ccncc2)cc1 (stereo not given),17.8 µM (active)
3,COc1ccc(-c2noc(CCCOc3ccccc3)n2)cc1OC,inactive
4,Cc1ccc(-n2ncc3c(NC4CCCC4)ncnc32)cc1,12.6 µM (active)
5,Cc1cc(C)nc(NS(=O)(=O)c2ccc(-n3cccc3)cc2)n1,inactive
6,CCCS(=O)(=O)c1cscc1NC(=O)c1c(-c2c(F)cccc2Cl)noc1C,inactive
7,CC(=O)C1=C(c2ccc(F)cc2)N(C(C)=O)n2c(nnc2C2CCCCC2)S1,inactive
8,CCOc1ccc(N(Cc2cc3cc(C)ccc3[nH]c2=O)C(=O)c2cccc(Cl)c2)cc1,inactive
9,Cc1ccc(C(=O)N2CCN(c3nc4ccccc4n3C)CC2)cc1,inactive
10,O=C(O)C1C2C=CC(C2)C1C(=O)Nc1ccc2c(c1)OCCO2 (stereo not given),inactive
11,Cc1cc(CN(C)C(=O)c2cc(COc3ccc4ncccc4c3)on2)on1,inactive
12,COc1ccc(C2C3C=CCC(c4cccc(-c5ccc(C)cc5)c4)C3C(=O)N2Cc2ccccc2)cc1Cl (stereo not given),12.6 µM (active)
13,COc1ccc(-c2cc3c(=O)n(CC(=O)Nc4cccc(Cl)c4)nc(C)n3n2)cc1,inactive
14,CC(=O)OC1CC2C(C)(C)C(O)CC[C@@]2(C)C2CC[C@@]3(C)C(c4ccoc4)OC(=O)C4OC43[C@]12C (stereo not given in full),inactive
15,c1ccc2sc(NN=C3CCCCCC3)nc2c1,15.8 µM (active)
16,O=C(Nc1ccc2c(c1)OCO2)c1cc(-c2ccc(Br)cc2)on1,inactive
17,CC(C)CN1CCN(C(=O)COC(=O)c2ccc(S(C)(=O)=O)c([N+](=O)[O-])c2)CC1,inactive
18,CCCCCCCCCCC[N+](C)(C)CC/C=C1/c2ccccc2Sc2ccc(Cl)cc21,inactive
19,CCOc1ccc(-c2nnc(-c3cccs3)o2)cc1,15.8 µM (active)
20,COc1ccc(C(=O)NCC(=O)N2CC=C(c3ccccc3)CC2)cc1OC,inactive
21,O=C(c1ccc2c(c1)N(Cc1ccccc1F)C(=O)c1ccccc1S2=O)N1CCN(c2ccccc2)CC1 (stereo not given),inactive
22,Cc1ccc2c(CC(=O)N3CCN(S(=O)(=O)c4cccs4)CC3)coc2c1,inactive
23,Cc1ccc2c(c1)Cc1nc3ccccc3nc1-2,14.1 µM (active)
24,COc1ccc(C(=O)c2cn(Cc3ccccc3)c3ccccc3c2=O)cc1OC,inactive
25,COc1cc(NC(=O)Nc2cccc(Cl)c2)c(C(=O)O)cc1OC,inactive
